Activity calls are given as the source filed them. How the source made its calls: active means hit-call score of the fitted dose curve at least 0.9, where 1 is the maximum; inactive means score below 0.9.

What all share (conditions): mRNA level, 48 h; actives raise or lower the signal
Read-out in one test: MYC, MYC (gene 4609)
Briefly: LTEA_HepaRG_MYC: Life Technologies and Expression Analysis (LTEA) Assay for MYC using HepaRG (AID 2283518). A digest of the protocol: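 Differentiated human HepaRG cells, plated 48 h then switched to serum-free induction medium, were exposed in duplicate for 48 h to 8-point half-log series up to 100 uM in 0.5% DMSO. MYC mRNA measured by qRT-PCR, normalized to ACTB/GAPDH/POLR2A.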

Read-out in test [1]: matrix metalloproteinase-3 (MMP3), MMP3 (gene 4314)
Briefly: LTEA_HepaRG_MMP3: Life Technologies and Expression Analysis (LTEA) Assay for matrix metalloproteinase-3 (MMP3) using HepaRG (AID 2283519). A digest of the protocol: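 Human liver HepaRG cultures received chemicals (top concentration 100 uM, 0.5% DMSO) for 48 h in duplicate. MMP3 mRNA induction or loss was then assessed via TaqMan qRT-PCR with housekeeping-gene normalisation.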

Read-out in test [2]: Paternally Expressed 10 (PEG10), PEG10 (gene 23089)
Briefly: LTEA_HepaRG_PEG10: Life Technologies and Expression Analysis (LTEA) Assay for Paternally Expressed 10 (PEG10) using HepaRG (AID 2283520). A digest of the protocol: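 qRT-PCR read-out: PEG10 mRNA normalised to three housekeeping genes, fitted bidirectionally against 0.5% DMSO vehicle. HepaRG cells received test chemicals for 48 h in serum-free induction medium, 8 points, top 100 uM, half-log steps.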

Read-out in test [3]: Protein phosphatase 2A (PPP2R4), PTPA (gene 5524)
Briefly: LTEA_HepaRG_PPP2R4: Life Technologies and Expression Analysis (LTEA) Assay for Protein phosphatase 2A (PPP2R4) using HepaRG (AID 2283522). A digest of the protocol:
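HepaRG, 48 h exposure, 8-pt half-log series from 100 uM, 0.5% DMSO vehicle, duplicates. Readout: PPP2R4 mRNA, Fluidigm qRT-PCR, housekeeping-normalized. Bidirectional curve fit vs DMSO baseline.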

Read-out in test [4]: Phosphatase and tensin (PTEN), PTEN (gene 5728)
Briefly: LTEA_HepaRG_PTEN: Life Technologies and Expression Analysis (LTEA) Assay for Phosphatase and tensin (PTEN) using HepaRG (AID 2283523). Summed up: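 Expression of PTEN is quantified in the human liver line HepaRG following two days of dosing (top concentration 100 uM, half-log dilutions, 0.5% DMSO). Values derive from bidirectional curve fitting relative to DMSO controls.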

Read-out in test [5]: solute carrier (SLC22A1), SLC22A1 (gene 6580)
Briefly: LTEA_HepaRG_SLC22A1: Life Technologies and Expression Analysis (LTEA) Assay for solute carrier (SLC22A1) using HepaRG (AID 2283524). Summed up: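 Transcript induction or suppression of SLC22A1 in human HepaRG cultures is scored after 48 h chemical treatment, with DMSO (0.5%) as baseline for bidirectional fitting. Concentrations span eight half-log points topping at 100 uM.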

Read-out in test [6]: NAD(P)H dehydrogenase [quinone] 1 (NQO1), NQO1 (gene 1728)
As to the kind of experiment: LTEA_HepaRG_NQO1: Life Technologies and Expression Analysis (LTEA) Assay for NAD(P)H dehydrogenase [quinone] 1 (NQO1) using HepaRG (AID 2283526). Summed up: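 qRT-PCR read-out (Fluidigm TaqMan), normalized to three housekeeping genes, after 48 h chemical exposure of HepaRG cells. Concentrations: eight points, top 100 uM, half-log steps, 0.5% DMSO vehicle. Gain or loss of signal fitted relative to DMSO.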

Read-out in test [7]: Nuclear factor erythroid 2-related factor 2 (Homo sapiens) (UniProt Q16236)
As to the kind of experiment: LTEA_HepaRG_NFE2L2: Life Technologies and Expression Analysis (LTEA) Assay for Nuclear factor erythroid 2-related factor 2 (NFE2L2) Transcription Factor using HepaRG (AID 2283527).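 Further: TaqMan qRT-PCR transcript level normalised to ACTB GAPDH and POLR2A housekeeping genes.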 Summed up: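 Human liver HepaRG line treated in duplicate for 48 h with an eight-point series topping at 100 uM. Gene expression of NFE2L2 by qRT-PCR, bidirectionally fitted against the vehicle control.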

Read-out in test [8]: succinate dehydrogenase complex iron sulfur subunit B (SDHB), SDHB (gene 6390)
Briefly: LTEA_HepaRG_SDHB: Life Technologies and Expression Analysis (LTEA) Assay for succinate dehydrogenase complex iron sulfur subunit B (SDHB) using HepaRG (AID 2283528). A digest of the protocol:
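HepaRG cells (~100,000/well, plated 48 h) exposed in duplicate for 48 h in serum-free induction medium to 8-point half-log series from 100 uM in 0.5% DMSO; mRNA by qRT-PCR normalised to ACTB, GAPDH, POLR2A; bidirectional fit versus DMSO.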

Read-out in test [9]: Signal transducer and activator of transcription 3 (Homo sapiens) (UniProt P40763)
As to the kind of experiment: LTEA_HepaRG_STAT3: Life Technologies and Expression Analysis (LTEA) Assay for Signal transducer and activator of transcription (STAT3) using HepaRG (AID 2283529). Summed up: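 In this transcriptional endpoint, HepaRG cultures receive test chemicals at up to 100 uM for 48 h, tested in duplicate. STAT3 mRNA is normalized to ACTB, GAPDH and POLR2A.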

Read-out in test [10]: solute carrier (SLCO1B1), SLCO1B1 (gene 10599)
As to the kind of experiment: LTEA_HepaRG_SLCO1B1: Life Technologies and Expression Analysis (LTEA) Assay for solute carrier (SLCO1B1) using HepaRG (AID 2283530). A digest of the protocol: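 Differentiated human HepaRG cells, plated 48 h, switched to serum-free induction medium and exposed in duplicate for 48 h to 8 half-log concentrations (top 100 uM) in 0.5% DMSO. SLCO1B1 mRNA by TaqMan qRT-PCR, normalized to ACTB/GAPDH/POLR2A.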

Read-out in test [11]: sulfotransferase 2A1 (SULT2A1), SULT2A1 (gene 6822)
As to the kind of experiment: LTEA_HepaRG_SULT2A1: Life Technologies and Expression Analysis (LTEA) Assay for sulfotransferase 2A1 (SULT2A1) using HepaRG (AID 2283531). Summed up:
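Differentiated human HepaRG cells in serum-free induction medium were exposed for 48 h to eight half-log concentrations (top 100 uM, 0.5% DMSO). SULT2A1 mRNA was measured by qRT-PCR, normalized to ACTB, GAPDH and POLR2A, and fitted bidirectionally against DMSO.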

Read-out in test [12]: Transforming Growth Factor (TGFA), TGFA (gene 7039)
Briefly: LTEA_HepaRG_TGFA: Life Technologies and Expression Analysis (LTEA) Assay for Transforming Growth Factor (TGFA) using HepaRG (AID 2283532). Summed up: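 Gene expression of TGFA was quantified by qRT-PCR after human HepaRG cells were treated for 48 h with test chemicals (eight concentrations, highest 100 uM, 0.5% DMSO). Activity in either direction was fitted relative to DMSO.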

Read-out in test [13]: Transforming Growth Factor (TGFB1), TGFB1 (gene 7040)
Briefly: LTEA_HepaRG_TGFB1: Life Technologies and Expression Analysis (LTEA) Assay for Transforming Growth Factor (TGFB1) Transporter using HepaRG (AID 2283533). Summed up:
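Differentiated human HepaRG cells in serum-free induction medium were exposed in duplicate for 48 h to eight concentrations (top 100 uM, half-log steps, 0.5% DMSO). TGFB1 mRNA was quantified by qRT-PCR, normalized to ACTB, GAPDH, POLR2A, and fitted bidirectionally against DMSO.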

Read-out in the next test: TIMP1, TIMP1 (gene 7076)
As to the kind of experiment: LTEA_HepaRG_TIMP1: Life Technologies and Expression Analysis (LTEA) Assay for TIMP1 using HepaRG (AID 2283534).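 Further: TaqMan qRT-PCR signal normalized to ACTB GAPDH and POLR2A housekeeping genes.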 A digest of the protocol: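 Differentiated human HepaRG cells in serum-free induction medium were exposed 48 h to chemicals (8 half-log concentrations, top 100 uM, 0.5% DMSO). TIMP1 mRNA was quantified by TaqMan qRT-PCR, normalized to ACTB/GAPDH/POLR2A; bidirectional fit versus DMSO.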

Read-out in test [14]: Tumor necrosis factor receptor 1 (TNFRSF1A), TNFRSF1A (gene 7132)
As to the kind of experiment: LTEA_HepaRG_TNFRSF1A: Life Technologies and Expression Analysis (LTEA) Assay for Tumor necrosis factor receptor 1 (TNFRSF1A) using HepaRG (AID 2283535). Summed up:
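Differentiated human HepaRG cells were exposed in duplicate for 48 h in serum-free induction medium to eight concentrations (top 100 uM, half-log steps, 0.5% DMSO). TNFRSF1A mRNA was quantified by qRT-PCR, normalized to ACTB, GAPDH and POLR2A, then fitted bidirectionally against DMSO.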

Read-out in test [15]: Thyroid Hormone Responsive (THRSP), THRSP (gene 7069)
As to the kind of experiment: LTEA_HepaRG_THRSP: Life Technologies and Expression Analysis (LTEA) Assay for Thyroid Hormone Responsive (THRSP) using HepaRG (AID 2283536). Summed up: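 Cell model: human HepaRG, approx. 100,000 cells/well, 0.5% DMSO vehicle. Exposure lasts 48 h; phenobarbital 1 mM serves as induction positive control. Gene expression is measured by qRT-PCR against three endogenous control genes.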

Read-out in test [16]: UDP glucuronosyltransferase (UGT1A1), UGT1A1 (gene 54658)
As to the kind of experiment: LTEA_HepaRG_UGT1A1: Life Technologies and Expression Analysis (LTEA) Assay for UDP glucuronosyltransferase (UGT1A1) using HepaRG (AID 2283538). A digest of the protocol: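 HepaRG, 48 h chemical exposure (top 100 uM, half-log 8-pt, 0.5% DMSO vehicle), duplicate wells; qRT-PCR (TaqMan, Fluidigm array) for UGT1A1 mRNA, housekeeping-normalized; bidirectional curve fit vs DMSO baseline.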

Chain of Nuclear factor erythroid 2-related factor 2 (Homo sapiens) (Q16236 whole entry, looked up): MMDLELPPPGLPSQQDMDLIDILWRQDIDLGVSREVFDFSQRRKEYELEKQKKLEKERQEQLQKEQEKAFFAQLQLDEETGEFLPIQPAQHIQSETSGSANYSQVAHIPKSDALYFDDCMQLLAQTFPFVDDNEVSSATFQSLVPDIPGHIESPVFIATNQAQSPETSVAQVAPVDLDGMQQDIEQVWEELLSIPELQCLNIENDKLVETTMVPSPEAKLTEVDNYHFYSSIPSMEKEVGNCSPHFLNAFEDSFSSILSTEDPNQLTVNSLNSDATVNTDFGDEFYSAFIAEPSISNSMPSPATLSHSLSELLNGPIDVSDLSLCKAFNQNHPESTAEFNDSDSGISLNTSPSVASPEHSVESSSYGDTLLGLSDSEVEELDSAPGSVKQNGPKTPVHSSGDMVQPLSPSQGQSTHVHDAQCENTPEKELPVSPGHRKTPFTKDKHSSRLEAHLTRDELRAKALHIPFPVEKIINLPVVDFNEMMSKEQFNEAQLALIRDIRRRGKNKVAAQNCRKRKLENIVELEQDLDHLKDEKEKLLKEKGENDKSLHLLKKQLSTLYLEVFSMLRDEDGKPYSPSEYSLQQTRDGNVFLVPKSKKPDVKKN
Chain of Signal transducer and activator of transcription 3 (Homo sapiens) (P40763 whole entry, looked up): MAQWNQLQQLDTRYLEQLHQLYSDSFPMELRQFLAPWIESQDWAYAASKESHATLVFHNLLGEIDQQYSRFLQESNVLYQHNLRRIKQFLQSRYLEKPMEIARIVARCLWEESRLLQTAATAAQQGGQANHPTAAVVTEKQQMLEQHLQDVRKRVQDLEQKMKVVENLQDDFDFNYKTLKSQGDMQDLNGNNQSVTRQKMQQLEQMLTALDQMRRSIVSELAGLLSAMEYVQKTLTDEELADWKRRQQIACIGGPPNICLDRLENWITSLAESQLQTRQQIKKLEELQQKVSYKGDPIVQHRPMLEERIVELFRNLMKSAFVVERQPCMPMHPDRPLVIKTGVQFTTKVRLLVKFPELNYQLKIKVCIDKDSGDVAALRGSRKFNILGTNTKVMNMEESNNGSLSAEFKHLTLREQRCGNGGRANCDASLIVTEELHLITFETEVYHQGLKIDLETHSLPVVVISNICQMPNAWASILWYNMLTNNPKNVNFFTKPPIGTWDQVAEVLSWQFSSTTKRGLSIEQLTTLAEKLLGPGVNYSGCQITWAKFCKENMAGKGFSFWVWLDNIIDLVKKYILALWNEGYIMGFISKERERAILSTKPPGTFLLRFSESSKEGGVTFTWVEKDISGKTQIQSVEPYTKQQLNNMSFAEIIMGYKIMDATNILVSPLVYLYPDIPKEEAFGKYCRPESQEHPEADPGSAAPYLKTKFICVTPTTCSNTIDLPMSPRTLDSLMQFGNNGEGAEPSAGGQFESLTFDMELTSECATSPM

In the case of `C[C@]12C=CC(=O)C=C1CC[C@H]1[C@@H]3C[C@@H](O)[C@](O)(C(=O)CO)[C@@]3(C)C[C@H](O)[C@@]12F`, the outcome with MYC, MYC (gene 4609) is “inactive”; in [1] it was “inactive”; in [2], “inactive”; in test [3], “inactive”; in test [4], “inactive”; in test [5], “inactive”. For the same compound, the compound was classed as inactive in [6], in test [7], in test [8], in test [9], in test [10] and in test [11]. For the same compound, the outcome in [12] was “inactive”; in [13], “inactive”; with TIMP1, TIMP1 (gene 7076) it was “inactive”; in test [14], “inactive”; in test [15] it was “inactive”.
Broadly, the AC50 is the concentration giving half of the maximal activity seen. As for `CC(C)c1nnc2ccc(-c3ocnc3-c3cc(F)ccc3F)cn12`, the outcome is “inactive” in the test with MYC, MYC (gene 4609); “inactive” in test [2]; “inactive” in [3]; “inactive” in [4]; “inactive” in test [8]; “inactive” in test [9]. For the same compound, the outcome in test [12] is “inactive”; in test [13], “inactive”; with TIMP1, TIMP1 (gene 7076), “inactive”; in test [14] it was “inactive”. Moreover, the concentration at half-maximal activity (AC50) in test [1] was 7.09 µM (active); in [5], 15.4 µM (active); in test [10] it was 50 µM (active); in test [11], 94 µM (active); in test [15], 9.92 µM (active).
For `O=c1[nH]cnc2c1ncn2[C@H]1CC[C@@H](CO)O1`, the outcome with MYC, MYC (gene 4609) was “inactive”; in test [1] it was “inactive”; in test [2] it was “inactive”; in test [3] it was “inactive”; in [4] it was “inactive”; in test [5] it was “inactive”. The call in test [6], in [7], in test [8], in [9], in test [10] and in test [11] was inactive. Moreover, the outcome is “inactive” in test [12]; “inactive” in test [13]; “inactive” with TIMP1, TIMP1 (gene 7076); “inactive” in test [14]; “inactive” in test [15]; “inactive” in test [16].
With `CCCc1ccccc1`, the outcome is “inactive” with MYC, MYC (gene 4609); “inactive” in [1]; “inactive” in test [2]; “inactive” in [3]; “inactive” in test [4]; “inactive” in test [5]. For the same compound, the outcome in test [7], in test [8], in [9], in test [10], in test [11] and in [12] was inactive. The outcome is “inactive” in test [13]; “inactive” in the test with TIMP1, TIMP1 (gene 7076); “inactive” in [14]; “inactive” in test [15]; “inactive” in test [16].

The values above are taken from PubChem BioAssay (EPA / NIEHS).
